D2 PAM-1 – HTS Assay for Positive Allosteric Modulators of the Human D2 Dopamine Receptor: Primary Screen for Potentiators; AID 485347, 2010; potentiation, % at 10 µM; HEK293 T-REx D2, calcium flux, EC20 dopamine potentiation; D(2) dopamine receptor (Homo sapiens), P14416; 0.34% of 340,000 active;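 active = potentiation over 3 SD above the plate norm, cut at about 30% in these data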; also: 0% is about no effect
Target sequence (P14416 whole entry, looked up): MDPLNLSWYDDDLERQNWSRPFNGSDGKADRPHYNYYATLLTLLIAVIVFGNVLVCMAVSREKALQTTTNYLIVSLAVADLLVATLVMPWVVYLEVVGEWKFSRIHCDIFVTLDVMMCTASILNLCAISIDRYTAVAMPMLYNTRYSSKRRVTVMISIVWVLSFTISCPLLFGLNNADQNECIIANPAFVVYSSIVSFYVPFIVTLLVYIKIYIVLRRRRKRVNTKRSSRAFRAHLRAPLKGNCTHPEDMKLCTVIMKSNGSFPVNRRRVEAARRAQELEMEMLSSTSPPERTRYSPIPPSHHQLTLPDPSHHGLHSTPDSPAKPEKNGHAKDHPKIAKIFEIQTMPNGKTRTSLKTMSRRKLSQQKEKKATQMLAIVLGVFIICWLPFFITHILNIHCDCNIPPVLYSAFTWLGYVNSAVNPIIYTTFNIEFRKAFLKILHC
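Tetracycline-induced Hek293 Trex D2 cells, force-coupled to calcium, loaded with no-wash calcium dye. Compound added with 180 s kinetic read for agonism, then EC20 dopamine and a further 180 s read for potentiation.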
D2 antag – HTS Assay for Allosteric Antagonists of the Human D2 Dopamine Receptor: Primary Screen for Antagonists | D(2) dopamine receptor (Homo sapiens), P14416 | HEK293 TREx D2 cells, calcium flux, dopamine EC80 | inhibition, % at 10 µM | 2% of 340,000 active; in the data active = inhibition above about 30%; inactive = below that, where a call was filed; also: 0% is about no effect
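Cells plated overnight at 30 C with tetracycline; no-wash calcium dye, 30–90 min RT; 10 s baseline; compound pinned; 180 s read; EC80 dopamine added; another 180 s read.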
D2 PAM-2 – Beta-Arrestin HTS for Positive Allosteric Modulators of the Human D2 Dopamine Receptor: Potentiators; DiscoveRx D2 beta-arrestin cells, luminescence, 90 min; 100% = 57 uM dopamine signal; potentiation, % (concentration not given with the values); 0.23% of 360,000 active; AID 624464, 2012; in the data active = potentiation above about 50%; inconclusive = mostly about 30% to 49%
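PathHunter D2 cells, attached overnight at 37 deg C, received compound in DMSO plus dopamine at EC20 (50 nM final) for 90 min at 37 deg C. Beta-arrestin recruitment was read as luminescence after 1 h with detection reagent at ambient temperature.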
D2 ag-1 – HTS Assay for Allosteric Agonists of the Human D2 Dopamine Receptor: Primary Screen for Agonists; HEK293 T-REx D2 cells, calcium flux agonist mode; activation, % at 2 µM; 0.53% of 340,000 active; AID 485358, 2010;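 active = activation over 3 SD above normal in the single-dose calcium agonist read, cut at about 30% in these data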; also: 0% is about no effect
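Tetracycline-induced HEK293 T-REx cells with force-coupled D2 receptor, plated overnight at 30 C, loaded with no-wash calcium dye. After a 10 s baseline, compound was pin-added and calcium flux read kinetically for 180 s; calcium rises flagged agonists.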
D2 ag-2 – Beta-Arrestin HTS for Positive Allosteric Modulators of the Human D2 Dopamine Receptor: Agonists; DiscoveRx PathHunter D2 beta-arrestin, luminescence, 90 min; 100% = 57 uM dopamine signal; activation, % (test concentration not listed); 0.084% of 360,000 active; AID 624465, 2012; in the data active = activation above about 40%; inconclusive = between about 15% and that limit
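Agonist mode: compounds alone added to overnight-plated D2 PathHunter cells for 90 min at 37 C, with 57 uM final dopamine (EC100) defining full response. Beta-arrestin recruitment detected by chemiluminescent reagent, read after 1 h at ambient temperature.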
* hit, by the source's call; ? = inconclusive; . = no result given; ! = not confirmed by another sample. Only some compounds are listed: those with a hit (about 2.4% of all), similar ones and a draw of the others.

SMILES | D2 PAM-1 | D2 antag | D2 PAM-2 | D2 ag-1 | D2 ag-2
COc1cc(C(=O)ON=C2C=C(C)C(=O)C(C)=C2)cc(OC)c1OC | 3 | 22 | 64* | 0 | 15
CCOC(=O)N1CCN(CC(O)COc2ccccc2C(C)CC)CC1 (stereo not given) | -3 | 32* | -7 | 0 | 1
COc1ccc(CN2CCn3ncc(C(=O)Nc4cc(C)cc(C)c4)c3C2=O)cc1 | -1 | 38* | 1 | 0 | 0
Oc1ccccc1N1CCN(C(=S)Nc2ccc(SC(F)F)cc2)CC1 | 7 | -10 | 23 | 3 | 8
Cc1c(Cl)cccc1NC(=O)CCN1CCCCCC1 | -17 | 21 | -29 | 0 | -3
O=C(NCCc1csc(-c2cccc(F)c2)n1)c1cccs1 | -4 | . | . | -1 | .
CCCCOc1ccc(CN2CCSCC2)cc1 | 5 | -15 | -5 | 0 | -5
COc1ccc2c(c1)CCC/C2=N\NC(=O)c1ccoc1C | -2 | 38* | -26 | -3 | -2
CCc1ccc(N=C2NC(=O)/C(=C/c3cc(OC)c(OC)c(OC)c3)S2)cc1 | -7 | -8 | -9 | 1 | 1
Cc1ccsc1C=Nc1ccc(O)cc1 | 1 | 3 | 75* | 0 | ?
O=C(COc1cccc(F)c1)N1c2ccccc2Sc2ccccc21 | 0 | -7 | 93* | 0 | ?
CC(=O)Nc1ccc(C)cc1NC(C)=O | -5 | 35* | 6 | -1 | -3
Cc1nn(Cc2ccc([N+](=O)[O-])cc2)c(=O)n1-c1cccc(Cl)c1 | -2 | 32* | -3 | 0 | 5
CC(C)[C@H](NC(=O)N1c2ccccc2NC(=O)[C@@H]1C(C)C)C(=O)N[C@H](Cc1ccccc1)C(=O)O | -2 | 7 | -13 | 0 | -3
COc1ccc(Cc2nc(-c3ccccn3)no2)cc1 | 5 | 34* | -1 | 1 | -2
COc1ccc(-c2noc(CCC(=O)NCCCN3CCN(c4ccccc4F)CC3)n2)cc1 | -15 | 84* | -5 | 5 | -1
Cn1c(N)c(C(=O)COC(=O)CCCOc2ccc(Cl)cc2Cl)c(=O)n(C)c1=O | 1 | 2 | 0 | 0 | 4
Nc1nc(NC(=O)/C=C\C(=O)O)nn1-c1ccccc1 | 3 | 36* | -6 | 1 | 0
N#C/C(=C\c1ccc(N2CCOCC2)o1)C(=O)Nc1ccc(O)cc1 | 12 | -1 | -13 | 17 | -8
Cc1ccc(C(=O)O/N=C(\N)Cc2cccs2)cc1[N+](=O)[O-] | 11 | 5 | 29 | 0 | ?
COc1ccc(CCN(C)Cc2nc(Cc3ccc(OC)c(OC)c3)no2)cc1OC | 27 | 37* | -8 | -2 | -1
Cc1cc(C)c(/C=C/c2onc(C)c2S(=O)(=O)N2CCC(C(=O)N3CCN(c4ccccc4)CC3)CC2)c(C)c1 | -7 | . | . | 1 | .
Cc1cc(NC(=O)CCS(=O)(=O)c2nc(-c3ccccc3)cc(C(F)(F)F)n2)no1 | 38* | 13 | -19 | 1 | -7
FC(F)Sc1ccc(NC(=S)NC2CCCCC2)cc1 | -4 | -17 | -21 | 8 | 0
CC(=O)NCC(=O)N(Cc1ccco1)C1(C(=O)NC2CCCCC2)CCCCC1 | 0 | 73* | -18 | 1 | -5
SMILES | D2 PAM-1 | D2 antag | D2 PAM-2 | D2 ag-1 | D2 ag-2
O=C(Oc1ccc(Cl)c2cccnc12)N1CCCCC1 | -2 | 8 | -2 | 0 | 2
O=C(CN1C(=O)NC2(CCCCC2)C1=O)NNC(=O)C1CC1 | 8 | 2 | -13 | 0 | 0
O=C(CSc1ncc2c(n1)-c1cc(Cl)ccc1N(Cc1ccccc1)S2(=O)=O)NCCc1ccccc1 | 11 | . | . | . | .
Cc1cccc(NS(=O)(=O)Cc2ccccc2)n1 | -6 | -30 | -2 | 0 | -1
Cc1ccc(CSCc2ccc(C(=O)NCCc3ccc(Cl)cc3)o2)cc1 | -1 | . | . | 1 | .
Cc1nc2ccccn2c(=O)c1CCN1CCC(C(=O)c2ccc(F)cc2)CC1 | -28 | 95* | -25 | -1 | -7
CCOc1ccccc1NC(=O)CCn1c(-c2ccc(OC)cc2)cc(C(C)=O)c1C | -4 | . | . | 0 | .
COc1ccc(CCC(C)N2CCC(Oc3ccc(C(=O)N4CCCC4)cc3)CC2)cc1 (stereo not given) | -5 | 30* | -17 | 0 | -5
CCOC(=O)c1c(C)oc2c1c(C(c1ccncc1)N1CCOCC1)c(O)c1ccccc12 (stereo not given) | . | -7 | 69* | 0 | 8
O=C(Nc1ccsc1C(=O)O)c1ccccc1Cl | 9 | -3 | 19 | -1 | 6
COc1cccc(Oc2nc(C)nc3c2oc2ccccc23)c1 | 12 | . | . | 0 | .
Cc1ccc2c(nc3s/c(=C\c4ccc(-c5ccccc5C(=O)O)o4)c(=O)n32)c1C | -9 | -8 | -5 | 40* | -4
COc1ccccc1CNC(=O)Cn1ncn2c(cc3sccc32)c1=O | 2 | . | . | . | .
CC1CCN(C(=O)COC(=O)c2cccc(S(=O)(=O)N(C)c3ccccc3)c2)CC1 | 1 | 43* | 5 | 5 | 2
Cc1[nH]c2ccccc2c1CCNS(=O)(=O)c1ccc(S(N)(=O)=O)cc1 | -16 | 55* | -6 | 6 | -4
Cc1ccc(CN2CCN(/N=C/c3cccs3)CC2)cc1 | -25 | 34* | -30 | -1 | -1
C=C(C)Cn1c(SCC(=O)O)nnc1-c1ccc(C(C)(C)C)cc1 | -4 | 30* | 8 | 0 | -2
CCOP(=O)(OCC)C(Nc1cccc(C(F)(F)F)c1)c1ccc(C)cc1 (stereo not given) | -17 | -10 | -9 | 37* | -2
CCCn1c(CCc2ccccc2)nnc1SCC(=O)N1CCCC1 | 0 | -3 | -12 | 1 | -2
COCCc1ccc(OCC(O)CNC(C)C)cc1 (stereo not given) | -4 | 34*! | 0 | 1 | -2
CC(C)(CC(=O)O)Cc1nc(-c2ccc(Cl)cc2)no1 | -4 | 44* | -6 | -2 | -3
CCN(CC)S(=O)(=O)c1cc(C(=O)OCC(=O)NC2CCCc3ccccc32)ccc1C (stereo not given) | 4 | 37* | -17 | 0 | -3
CC1(C)S[C@@H]2[C@H](NC(=O)[C@H](N)c3ccccc3)C(=O)N2[C@H]1C(=O)O | 3 | -20 | 1 | 1 | -6
COc1ccc(NS(=O)(=O)c2cc3c(cc2C)NC(=O)CO3)c(OC)c1 | -8 | -11 | 13 | 38*! | 3
